The record followed here is PubChem BioAssay (NCATS).

Calls of active or inactive are those of the source. Calls follow the shape of the dose curve; as a rule, active = well fitted curve in the direction sought with a large enough effect; inconclusive = small, poorly fitted or top-dose-only effect, or another doubt; inactive = no such curve, though single readings can be large or run the other way.

Sequence of Hexokinase-4 (Homo sapiens) + Glucokinase regulatory protein (Homo sapiens) (P35557 whole entry, looked up): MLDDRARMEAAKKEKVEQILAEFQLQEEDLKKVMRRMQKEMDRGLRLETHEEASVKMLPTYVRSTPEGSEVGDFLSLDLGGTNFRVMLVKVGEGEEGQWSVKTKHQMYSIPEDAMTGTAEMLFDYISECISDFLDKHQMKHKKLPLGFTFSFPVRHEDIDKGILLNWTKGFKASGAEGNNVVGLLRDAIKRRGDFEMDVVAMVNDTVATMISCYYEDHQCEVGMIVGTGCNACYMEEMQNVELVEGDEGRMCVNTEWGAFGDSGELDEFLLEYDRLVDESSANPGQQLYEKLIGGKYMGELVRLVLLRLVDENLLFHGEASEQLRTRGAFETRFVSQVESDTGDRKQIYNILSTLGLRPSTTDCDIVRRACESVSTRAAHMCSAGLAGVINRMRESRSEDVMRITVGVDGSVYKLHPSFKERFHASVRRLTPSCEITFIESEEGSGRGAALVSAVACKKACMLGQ
Sequence of Hexokinase-4 (Homo sapiens) + Glucokinase regulatory protein (Homo sapiens) (Q14397 whole entry, looked up): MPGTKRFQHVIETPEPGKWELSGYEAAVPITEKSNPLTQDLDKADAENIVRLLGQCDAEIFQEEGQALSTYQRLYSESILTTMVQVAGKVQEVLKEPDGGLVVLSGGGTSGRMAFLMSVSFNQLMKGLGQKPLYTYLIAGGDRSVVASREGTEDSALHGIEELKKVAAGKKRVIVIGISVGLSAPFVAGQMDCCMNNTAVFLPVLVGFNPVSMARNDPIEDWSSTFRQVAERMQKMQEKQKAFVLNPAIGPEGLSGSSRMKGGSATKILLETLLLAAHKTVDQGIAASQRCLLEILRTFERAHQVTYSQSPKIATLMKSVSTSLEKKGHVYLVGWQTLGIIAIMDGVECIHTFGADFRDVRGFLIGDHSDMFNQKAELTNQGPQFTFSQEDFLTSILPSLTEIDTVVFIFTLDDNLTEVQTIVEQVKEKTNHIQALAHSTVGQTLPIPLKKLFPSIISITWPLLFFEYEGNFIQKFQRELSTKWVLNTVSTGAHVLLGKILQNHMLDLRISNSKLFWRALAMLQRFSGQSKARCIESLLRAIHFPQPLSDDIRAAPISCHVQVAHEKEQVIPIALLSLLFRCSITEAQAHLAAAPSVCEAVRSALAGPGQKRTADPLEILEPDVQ

The target in this assay is Hexokinase-4 (Homo sapiens) + Glucokinase regulatory protein (Homo sapiens) (UniProt P35557+Q14397). Description: qHTS assay for inhibitors of recombinant human GCK-GKRP interaction: Diaphorase-coupled assay (AID 743205). Conditions: G6PDH/diaphorase resorufin fluorescence; series mostly up to 57.5 µM. The gist of the method:
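Compounds pre-incubated 20 min with substrate, then 10 nM GST-GCK with 10 nM FLAG-GKRP added. GCK activity coupled via G6PDH and diaphorase to resorufin (5 mM glucose, 0.4 mM ATP, 0.15 mM NADP+, pH 7.6), read kinetically over 30 minutes at Ex 525/Em 590 nm.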
As to `Cc1ncsc1CCCl`, the result was inactive.

`O=c1[nH]oc2c1CCNC2`: the outcome was inactive.

For the compound `COc1ccc2c(c1OC)C(=O)O[C@H]2[C@@H]1c2cc3c(cc2CCN1C)OCO3`, the result was inactive.

Regarding `CC(NC(C)(C)C)C(=O)c1cccc(Cl)c1` (configuration not stated), the result was inactive.

On to `CN1C(=O)CCS(=O)(=O)C1c1ccc(Cl)cc1` (configuration not stated), for which the result was inactive.

In the case of `CCC1(c2ccc(N)cc2)CCC(=O)NC1=O` (configuration not stated), the outcome was inactive.

As to `C=C(C)[C@H]1CN[C@H](C(=O)O)[C@H]1CC(=O)O`, the result was inactive.

Regarding `CC(C)N(CCC(C(N)=O)(c1ccccc1)c1ccccn1)C(C)C` (configuration not stated), the result was inactive.

Take `O=C(O)CCCc1ccc(N(CCCl)CCCl)cc1`: the outcome was inactive.

For `O=C(CCCN1CCC2(CC1)C(=O)NCN2c1ccccc1)c1ccc(F)cc1`, the outcome was inactive.

For the compound `CC(C)(C)NCC(O)c1ccccc1Cl` (configuration not stated), the result was inactive.

Regarding `CCCCC/C=C\C/C=C\C/C=C\C/C=C\CCCC(=O)NCC(=O)O`, the result was inactive.
